This is an account of results in PubChem BioAssay.

Calls of active or inactive are those of the source. Unless noted, no rule for the calls is given here.

In experiment [1] the test system is XIP peptide (Xip251-270) binding. As to the kind of experiment: XIP fragment 251-270 binding compounds – biochemical, small-molecule microarray, fluorescence 635/667 nm, 0.1 µg/mL protein, primary screen (AID 1182). To be noted: fluorescent protein binding, 635 nm, higher = more signal, called active from +8 up or from −8 down.
Experiment [2] deals with XIP peptide (Xip251-270). Briefly: compounds binding XIP fragment 251-270 – biochemical, small-molecule microarray, fluorescence 635/667 nm, 0.5 µg/mL protein, primary screen (AID 1183). To be noted: fluorescence 635 nm, higher = more signal.
Experiment [3] in a line: blood-stage malaria parasite viability loss – strain 3D7, DAPI fluorescence, 100 nL, primary screen (AID 1184).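 Also: parasites grown inside human red blood cells in medium with human serum.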 To be noted: P. falciparum 3D7 growth, 3 d, higher = more signal.
Experiment [4] has as its target Homeobox protein Hox-A13 (Mus musculus) (UniProt Q62424). Briefly: disruptors of Hoxa13 oligonucleotide interaction – biochemical, fluorescence polarization, labeled oligonucleotide, primary screen (AID 1185). The conditions noted are these: Hoxa13:DNA binding, 15 min, higher = more signal, called active from +8 up or from −8 down. (In general: Polarisation of emitted light reports the rotation of a fluorescent probe.)

Experiment [5] can be described thus: blockers of DNA damage checkpoint Chk1 activation – imaging, HeLa, hydroxyurea, phospho-Chk1 antibody, percent positive cells, primary screen (AID 1186). The conditions noted are these: hydroxyurea-induced phospho-Chk1 immunofluorescence imaging, higher = more signal.
Experiment [6] can be described thus: blockers of DNA damage checkpoint Chk1 activation – imaging, HeLa, hydroxyurea, phospho-Chk1 nuclear intensity, primary screen (AID 1187). The conditions noted are these: hydroxyurea-induced phospho-Chk1 immunofluorescence imaging, higher = more signal.

Homeobox protein Hox-A13 (Mus musculus), sequence (Q62424 whole entry, looked up): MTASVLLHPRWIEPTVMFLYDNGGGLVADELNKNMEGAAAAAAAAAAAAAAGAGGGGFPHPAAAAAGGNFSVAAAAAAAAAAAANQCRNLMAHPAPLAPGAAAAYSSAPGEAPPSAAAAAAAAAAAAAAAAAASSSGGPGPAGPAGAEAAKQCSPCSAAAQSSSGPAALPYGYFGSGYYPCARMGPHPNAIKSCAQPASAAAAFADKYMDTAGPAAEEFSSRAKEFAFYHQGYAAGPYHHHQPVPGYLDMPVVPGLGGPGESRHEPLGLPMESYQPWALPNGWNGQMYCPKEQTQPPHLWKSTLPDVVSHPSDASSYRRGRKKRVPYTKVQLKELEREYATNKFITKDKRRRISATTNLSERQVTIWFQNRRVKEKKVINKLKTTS

In the case of `C[C@H]1COC(=O)[C@@H]2CCCN2C(=O)[C@@H](C)COC(=O)[C@@H]2CCCN2C1=O`, the composite z-score in experiment [1] is -0.0153 (inactive); in experiment [2] it was 0.454. The z-score in experiment [3] is -0.12; in experiment [4], -5.05 (inactive).

Turning to `CO[C@@H]1COC(=O)[C@H](COCc2ccccc2)NC(=O)CC=C[C@@H](C)[C@H](OC)COC(=O)[C@H](COCc2ccccc2)NC(=O)CC=C[C@H]1C`, the composite z-score in experiment [1] was 0.271 (inactive); in experiment [2] it was -0.713. In addition, the z-score in experiment [3] is -0.989; in experiment [4] it was 0.421 (inactive).

In the case of `CCC(=O)[C@]12O[C@@]3([C@@H]4C(=O)OCC[C@@H]41)N(CC)C(C)=C(C(=O)OC)[C@@H](c1ccccc1)N3C2=O`, the composite z-score is 0.592 (inactive) in experiment [1] and -0.499 in experiment [2]. Besides, the z-score in experiment [3] is -1.06; in experiment [4], -0.864 (inactive).

With `C=CCc1cccc([C@@H]2[C@@H](C)CC[C@H]3C(=O)N4[C@H](c5cccc(CC=C)c5)[C@@H](C)CC[C@H]4C(=O)N23)c1`, the results for the composite z-score in experiment [1] and in experiment [2] were 0.718 (inactive) and 0.336, respectively. Further, the values for the z-score in experiment [3] and in experiment [4] were -0.729 and -3.9 (inactive), respectively.

With `CO[C@H]1COC(=O)[C@@H](OCc2ccccc2)C=C[C@H](C)[C@@H](OC)COC(=O)[C@H](OCc2ccccc2)C=C[C@@H]1C`, the figures for the composite z-score in experiment [1] and in experiment [2] were -1.11 (inactive) and -0.267, respectively. The z-score in experiment [3] is 0.313; in experiment [4], 0.371 (inactive).

`C[C@H]1COC(=O)[C@H](Cc2ccccc2)NC(=O)[C@@H](C)COC(=O)[C@H](Cc2ccccc2)NC1=O`: the composite z-score in experiment [1] was 0.767 (inactive); in experiment [2] it was 0.342. Besides, the results for the z-score in experiment [3] and in experiment [4] were -0.703 and 1.01 (inactive), respectively.

As for `CC(=O)Nc1ccc([C@H]2[C@H](C)CC[C@H]3C(=O)N4[C@@H](CC[C@@H](C)[C@@H]4c4ccc(NC(C)=O)cc4)C(=O)N32)cc1`, the composite z-score in experiment [1] is 1.46 (inactive); in experiment [2] it was 0.757. The z-score is 0.179 in experiment [3] and -6.37 (inactive) in experiment [4].

With `O=C(O)[C@@H]1Cc2c([nH]c3ccccc23)[C@@H](c2ccccc2)N1`, the composite z-score in experiment [1] is 0.0176 (inactive); in experiment [2], 0.0822. Besides, the results for the z-score in experiment [3] and in experiment [4] were -0.421 and 0.969 (inactive), respectively.

As for `CO[C@@H]1COC(=O)[C@H](C)NC(=O)CC=C[C@@H](C)[C@H](OC)COC(=O)[C@H](C)NC(=O)CC=C[C@H]1C`, the composite z-score is -0.479 (inactive) in experiment [1] and 0.132 in experiment [2]. The z-score in experiment [3] was 0.363; in experiment [4] it was 0.229 (inactive).

As to `C[C@@H]1CC[C@H]2C(=O)N3[C@@H](CC[C@@H](C)[C@@H]3c3cccc(N4CCOCC4)c3)C(=O)N2[C@H]1c1cccc(Br)c1`, the composite z-score in experiment [1] is 0.806 (inactive); in experiment [2] it was 0.541. Further, the z-score in experiment [3] is 0.656; in experiment [4], -5.55 (inactive).

On to `CO[C@H]1COC(=O)CC=C[C@H](C)[C@@H](OC)COC(=O)CC=C[C@@H]1C`, for which the composite z-score in experiment [1] was 0.878 (inactive); in experiment [2], 0.695. The z-score in experiment [3] was 0.648; in experiment [4], -0.307 (inactive).

`CCC(=O)[C@]12O[C@@]3([C@@H]4C(=O)OCC[C@@H]41)N(Cc1ccccc1)C(C)=C(C(=O)OC)[C@@H](c1ccccc1)N3C2=O`: the figures for the composite z-score in experiment [1] and in experiment [2] were 0.195 (inactive) and -0.573, respectively. The z-score in experiment [3] is 1.24; in experiment [4], -4.26 (inactive).

For the compound `Cc1cc(C)c(C(O)C2C=CC3C(=O)N(C)C(=O)C3N2N2CCCCC2)c(C)c1` (stereo unspecified), the composite z-score is 0.0255 (inactive) in experiment [1] and 0.849 in experiment [2]. Also, the z-score is 1.09 in experiment [3], -3.3 (inactive) in experiment [4], -0.514 (inactive) in experiment [5] and -0.224 (inactive) in experiment [6].

As to `C=CCC(OC(C)=O)[C@@H]1[C@@H](N(Cc2cccc3ccccc23)C(=O)Cc2ccc(F)cc2)c2cc(OCCCO)ccc2N1C(=O)Cc1ccc2ccccc2c1` (stereo partly specified), the values for the composite z-score in experiment [1] and in experiment [2] were -0.741 (inactive) and 0.57, respectively. The z-score in experiment [3] is -1.17; in experiment [4] it was -0.474 (inactive); in experiment [5], -0.579 (inactive); in experiment [6], -0.516 (inactive).

For `C[C@H]1NC(=O)[C@@H](C)NC(=O)[C@@]23C(=O)N[C@@H](Cc4ccccc4)C2[C@H](C)[C@@]2(C)O[C@H]2C3/C=C/C/C=C\CNC1=O` (stereo partly specified), the results for the composite z-score in experiment [1] and in experiment [2] were 0.378 (inactive) and -0.166, respectively. Besides, the z-score in experiment [3] is -0.428; in experiment [4], -3.98 (inactive); in experiment [5], -0.318 (inactive); in experiment [6], 0.412 (inactive).

As for `Cc1ccccc1C(O)C1C=CC2C(=O)N(c3ccccc3)C(=O)C2N1Nc1ccc(C#N)cc1` (stereo unspecified), the values for the composite z-score in experiment [1] and in experiment [2] were 3.08 (inactive) and 0.761, respectively. The z-score in experiment [3] is -0.494; in experiment [4], -0.699 (inactive); in experiment [5], -0.873 (inactive); in experiment [6], -0.982 (inactive).

`CC/C=C/C(=O)N(C[C@@H]1CCCO1)[C@@H]1CC(C(=O)NCCO)=C[C@H](Oc2c(I)cc(CO)cc2OC)[C@H]1O`: the composite z-score is 0.969 (inactive) in experiment [1] and -0.769 in experiment [2]. Besides, the z-score in experiment [3] was -1.03; in experiment [4], -5.37 (inactive); in experiment [5], 1 (inactive); in experiment [6], 1.11 (inactive).

`CCCN1C(=O)[C@@]2(CCS(=O)(=O)c3ccccc3)N=C(c3ccc(OCCCO)cc3)O[C@H]2c2ccccc21`: the composite z-score is 0.261 (inactive) in experiment [1] and 0.678 in experiment [2]. The z-score was -2.56 in experiment [3], -3.2 (inactive) in experiment [4], 0.128 (inactive) in experiment [5] and 0.371 (inactive) in experiment [6].

With `O=C1C2C=CC(C(O)C#Cc3ccccc3)N(Nc3ccccc3)C2C(=O)N1c1ccccc1` (stereo unspecified), the composite z-score in experiment [1] was -0.115 (inactive); in experiment [2], 0.176. The z-score in experiment [3] is 0.801; in experiment [4], -4.05 (inactive); in experiment [5], -0.0484 (inactive); in experiment [6], -0.217 (inactive).

For `COc1cc2c(cc1OC)CN(C(=O)[C@@H]1[C@H]3C(=O)O[C@H](c4ccccc4)[C@H](c4ccccc4)N3[C@H](c3ccccc3OCCO)[C@@]13C(=O)Nc1ccccc13)CC2`, the figures for the composite z-score in experiment [1] and in experiment [2] were 1.79 (inactive) and 0.829, respectively. The z-score in experiment [3] is -2.18; in experiment [4], 0.829 (inactive); in experiment [5], 0.306 (inactive); in experiment [6], 0.876 (inactive).
